Activity calls are given as the source filed them.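 Rule for the calls: active = compounds whose cell count with miR-34 switched on is under 0.7 times the count with it off; inactive = the rest.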
Test: viability loss with induced miR-34 in A549 – imaging, A549 dox-inducible miR-34, nuclei and caspase counts, primary screen (AID 1347080); note: test concentration not given here
Details: A549 miR-34 inducible, Hoechst nuclei count, 48 h
[1] = stronger effect = lower value, cell number ratio, induced over uninduced
[2] = measured here: relative caspase fold change +Dox/-Dox
[3] = measured here: total cells with miR-34 induction, stronger effect = lower value
[4] = measured here: total cells without miR-34 induction

SMILES | fold change [1] | fold change [2] | cell count [3] | cell count [4]
COc1ccc2cc(C(C#N)OC(=O)CC3OC3c3ccccc3)ccc2c1 (stereo unspecified) | 0.909 (inactive) | 0.7 | 5490 | 6040
O=C(O)CCC/C=C\C[C@@H]1[C@@H](/C=C/C(=O)CCc2ccccc2)[C@H](O)C[C@@H]1O | 0.902 (inactive) | 1.59 | 5390 | 5980
CC(C)CCOc1ccc(N)cc1 | 0.779 (inactive) | 2.13 | 3780 | 4850
O=C(O)CCC/C=C\C[C@H]1C(=O)C[C@@H](O)[C@@H]1/C=C/[C@@H](O)Cc1ccccc1 | 0.985 (inactive) | 1.05 | 5810 | 5900
O=C(/C=C/c1cccc(C(=O)NO)c1)NO | 0.962 (inactive) | 1.09 | 4750 | 4940
CCCCC[C@H](O)/C=C/[C@H]1CC[C@@H](O)[C@@H]1C/C=C\CCCC(=O)O | 0.973 (inactive) | 1.34 | 5950 | 6110
CCCCC[C@H](O)C/C=C1/C(=O)C[C@H](O)[C@@H]1C/C=C\CCCC(=O)O | 0.935 (inactive) | 1.09 | 5280 | 5650
O=C1O/C(=C/Br)CC[C@H]1c1cccc2ccccc12 | 1.14 (inactive) | 0.781 | 3970 | 3470
CCCCCCCC(=O)CC[C@@H]1[C@@H](C/C=C\CCCC(=O)OC(C)C)[C@@H](O)C[C@H]1O | 0.954 (inactive) | 1.15 | 5890 | 6180
CCCCC[C@H](O)/C=C/[C@@H]1[C@H](C/C=C\CCCC(=O)NCCO)[C@@H](O)C[C@H]1O | 1.11 (inactive) | 0.881 | 6440 | 5790
CCCCCCC[C@H](O)/C=C/[C@H]1[C@H](O)CC(=O)[C@@H]1C/C=C\CCCC(=O)O | 0.933 (inactive) | 1.19 | 5790 | 6200
CCCCC/C=C\C/C=C\CCCCCCCC(=O)OC(CO)CO | 0.978 (inactive) | 0.884 | 5470 | 5600
CCCCCCCCCCCCCCC(=O)N[C@H]1CCOC1=O | 0.982 (inactive) | 1.59 | 5560 | 5660
CCCCC[C@H](O)/C=C/[C@@H]1[C@H]2C/C=C\CCCC(=O)O[C@@H]1C[C@@H]2O | 0.912 (inactive) | 0.907 | 5380 | 5900
CCCCCCCCCCCCCCCCOC[C@H](COP(=O)([O-])OCCCCCC[N+](C)(C)C)OC(C)=O | 0.912 (inactive) | 1.73 | 5260 | 5770
Clc1ccc(/C=C/c2cc(Cl)cc(Cl)c2)cc1 | 1.02 (inactive) | 0.743 | 5370 | 5270
CO[C@H]1CC(O[C@@H]2/C(C)=C/C[C@@H]3C[C@@H](C[C@]4(C=C[C@H](C)[C@@H](C5CCCCC5)O4)O3)OC(=O)[C@@H]3C=C(C)[C@@H](O)[C@H]4OC/C(=C\C=C\[C@@H]2C)[C@]43O)O[C@@H](C)C1O[C@H]1C[C@H](OC)[C@@H](O)[C@H](C)O1 (stereo partly specified) | 0.703 (inactive) | 1.24 | 405 | 576
COC1=C2C[C@@H](C)C[C@H](OC)[C@H](O)[C@@H](C)/C=C(\C)[C@H](OC(N)=O)[C@@H](OC)/C=C\C=C(/C)C(=O)NC(=CC1=O)C2=O | 0.898 (inactive) | 1.11 | 1320 | 1470
CCCCC(C)(C)[C@H](O)/C=C/[C@@H]1[C@@H](C/C=C\CCCC(=O)O)[C@@H](O)C[C@H]1O | 0.98 (inactive) | 1.24 | 5690 | 5800
CCCCC[C@H](O)/C=C/[C@H]1C(=O)C[C@H](O)[C@@H]1C/C=C\CCCC(=O)OC | 0.892 (inactive) | 0.761 | 5010 | 5620
CCCCCCCC/C=C\CCCCCCCCCCCCCC(=O)N[C@@H](CO)[C@H](O)/C=C/CCCCCCCCCCCCC | 0.996 (inactive) | 0.823 | 5810 | 5830
O=C(NCc1ccncc1)C12CC3CC(C1)CC(c1ccc(Cl)cc1)(C3)C2 | 0.915 (inactive) | 1.12 | 4010 | 4380
CCCCCOc1ccccc1C(O)CC#CCCCC(=O)OC (stereo unspecified) | 0.937 (inactive) | 1.89 | 5930 | 6340
CCCCCNC1=C(c2cn(C)c3ccccc23)C(=O)N(C)C1=O | 0.981 (inactive) | 1.69 | 6020 | 6140
CC(C)OC(=O)CCC/C=C\C[C@@H]1[C@@H](/C=C/[C@@H](O)CCc2ccccc2)[C@H](O)C[C@@H]1O | 0.961 (inactive) | 1.39 | 5640 | 5870
CCCCC(C)(C)[C@H](O)/C=C/[C@H]1CCC(=O)[C@@H]1C/C=C\CCCC(=O)O | 0.973 (inactive) | 1.01 | 6270 | 6450
CCCCC[C@@H](O)/C=C/[C@H]1C=CC(=O)[C@@H]1CCCCCCC(=O)O | 0.9 (inactive) | 0.638 | 4870 | 5400

SMILES | fold change [1] | fold change [2] | cell count [3] | cell count [4]
CC/C=C\C/C=C\C/C=C\C/C=C\C/C=C\C/C=C\CCC(=O)NCCO | 0.934 (inactive) | 0.411 | 5920 | 6340
CCCCCCCCCCCCCCCC(=O)OCC | 0.854 (inactive) | 0.575 | 5080 | 5950
CCCCC[C@H](O)/C=C/[C@H]1[C@H](O)CC(=O)[C@@H]1CCCCCCCO | 0.891 (inactive) | 2.02 | 5100 | 5730
CCCCCCCCCCCCCCCCCC(=O)OCC | 0.95 (inactive) | 2.18 | 5760 | 6060
CC#CCC(C)[C@H](O)/C=C/[C@@H]1[C@H]2C/C(=C\CCCC(=O)O)C[C@H]2C[C@H]1O (stereo partly specified) | 0.896 (inactive) | 1.12 | 5570 | 6220
C=C1O[C@@](CO)(n2cnc3c(N)ncnc32)[C@H](O)[C@@H]1O | 0.941 (inactive) | 1.1 | 4870 | 5180
CCCCC[C@H](O)/C=C/[C@H]1[C@H](O)CC(=O)[C@@H]1CC(=O)CCCCC(=O)O | 0.96 (inactive) | 1.25 | 6410 | 6680
COc1ccc2c(c1)c(CC(=O)SC[C@H](NC(C)=O)C(=O)OCCCCO[N+](=O)[O-])c(C)n2C(=O)c1ccc(Cl)cc1 | 1.08 (inactive) | 0.702 | 6270 | 5810
O=C(O)CCC/C=C\C[C@@H]1[C@@H](/C=C/[C@H](O)COc2cccc(C(F)(F)F)c2)[C@H](O)C[C@@H]1O | 1.06 (inactive) | 0.987 | 6230 | 5890
CCCCC[C@H](O)/C=C/[C@@H]1[C@@H](CCCCCCC(=O)O)[C@H](O)C[C@@H]1O | 0.98 (inactive) | 1.16 | 6220 | 6350
CCCCC[C@H](O)/C=C/[C@@H]1[C@@H](C/C=C\CCCC(=O)NCCO)[C@@H](O)C[C@H]1O | 0.899 (inactive) | 1.5 | 5200 | 5780
CCCCC[C@H](O)/C=C/[C@H]1C2CC(CO2)[C@@H]1CCCCCCC(=O)O (stereo partly specified) | 0.941 (inactive) | 0.43 | 5850 | 6210
CCCCC[C@H](O)/C=C/[C@H]1C2CC(CO2)[C@@H]1C/C=C/CCCC(=O)O (stereo partly specified) | 1 (inactive) | 1.25 | 6110 | 6090
CCCCC/C=C\C/C=C\CCCC/C=C\CCCC(=O)O | 0.985 (inactive) | 0.344 | 5360 | 5440
CCCCC[C@H](O)/C=C/[C@H]1C2CC(CO2)[C@@H]1C/C=C\CCCC(=O)O (stereo partly specified) | 0.956 (inactive) | 0.835 | 5400 | 5650
O=P(O)(O)OC1C(O)C(OP(=O)(O)O)C(O)C(OP(=O)(O)O)C1O (stereo unspecified) | 0.967 (inactive) | 0.962 | 5750 | 5950
N[C@@H](CCC(=O)N[C@@H](CSN=O)C(=O)NCC(=O)O)C(=O)O | 0.991 (inactive) | 0.986 | 5550 | 5600
CCCCCCCCCC(=O)NC(CN1CCOCC1)C(O)c1ccccc1 (stereo unspecified) | 1.03 (inactive) | 0.968 | 5830 | 5670
CCCCC[C@H](O)/C=C/[C@H]1[C@H](O)CC(=O)[C@@H]1C/C=C\CCCC(=O)OCC(O)CO (stereo partly specified) | 0.945 (inactive) | 0.932 | 5540 | 5860
CC(C)(CCCCCCCCCCC(C)(C)CC(=O)O)CC(=O)O | 0.985 (inactive) | 0.985 | 6090 | 6180
CCCCCCCCCCCCCC(=O)O | 1.04 (inactive) | 1.03 | 6710 | 6460
CCCCCCCCCCCCCCCCCCCCCC(=O)NCCO | 1.03 (inactive) | 0.641 | 6180 | 5980
CC(CN1CCC(n2c(=O)[nH]c3cc(Cl)ccc32)CC1)NC(=O)c1ccc2ccccc2c1 (stereo unspecified) | 1.08 (inactive) | 1.2 | 5810 | 5380
CCCCC[C@H](O)CC[C@@H]1[C@@H](CCCCCCC(=O)O)[C@@H](O)C[C@H]1O | 0.832 (inactive) | 1.1 | 6210 | 7460
O=C(O)c1ccc2c(c1)CCCC2 | 0.93 (inactive) | 0.342 | 5260 | 5660
NC1=NC(=O)/C(=C/c2ccc(O)cc2)S1 | 1.06 (inactive) | 1.49 | 6100 | 5780
CCCCC/C=C\C/C=C\C/C=C\C/C=C\CCCC(=O)OCc1ccsc1 | 0.989 (inactive) | 1.02 | 6270 | 6340

From PubChem BioAssay
